Assay outcomes from PubChem BioAssay.
ZTA counter: blocks Epstein-Barr virus ZTA, an EBNA-1 counter-screen | AID 2234 | ZTA-DNA binding, fluorescence polarization | inhibition, % at 11 µM | actives 0.15% (n = 320,000); in the data active means inhibition above about 33%
pPAFAH inh: inhibitors of human plasma PAF acetylhydrolase (pPAFAH); actives 1.5% (n = 330,000); Q13093; recombinant pPAFAH, FP-rhodamine probe fluorescence polarization; inhibition, % at 3.39 µM;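 active means inhibition above the mean inhibition across the screen plus 3 SD, cut at about 25% in these data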;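 further: inhibitors block binding of the rhodamine activity-based probe so polarization drops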
Target sequence (Q13093 whole entry, looked up): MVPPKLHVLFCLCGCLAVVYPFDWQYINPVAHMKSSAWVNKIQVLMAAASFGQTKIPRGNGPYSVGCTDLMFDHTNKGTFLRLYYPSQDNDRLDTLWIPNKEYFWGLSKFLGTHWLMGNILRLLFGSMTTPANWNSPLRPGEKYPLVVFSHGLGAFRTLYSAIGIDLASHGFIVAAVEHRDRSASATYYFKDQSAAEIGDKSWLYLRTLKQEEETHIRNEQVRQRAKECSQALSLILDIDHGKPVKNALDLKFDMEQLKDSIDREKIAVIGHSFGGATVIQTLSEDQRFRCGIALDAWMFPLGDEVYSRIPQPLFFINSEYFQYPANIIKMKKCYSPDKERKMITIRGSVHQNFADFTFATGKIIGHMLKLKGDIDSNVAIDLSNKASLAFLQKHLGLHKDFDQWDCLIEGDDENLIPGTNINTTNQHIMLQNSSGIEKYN
PAFAH1B3 FP inh: inhibitors of human PAFAH1B3 | actives 0.28% (n = 340,000) | inhibition, % at 3.39 µM | Q15102 | recombinant PAFAH1B3, FP-rhodamine probe, fluorescence polarization;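 active means inhibition above the screen-wide average of all tested compounds plus 3 SD, cut at about 25% in these data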
PAFAH1B2 inh: inhibitors of human PAFAH1B2. inhibition, % at 3.39 µM. AID 492953. recombinant PAFAH1B2, FP-rhodamine activity probe, fluorescence polarization. P68402. actives 1.2% (n = 340,000);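 active means inhibition above the mean of all tested compounds plus 3 SD, cut at about 24% in these data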
PAFAH2 FP inh: inhibitors of human PAFAH2 | Q99487 | recombinant PAFAH2, FP-rhodamine activity probe, fluorescence polarization | inhibition, % at 3.39 µM | actives 0.99% (n = 340,000) | AID 492956;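 active means inhibition above the mean over all tested compounds plus 3 SD, cut at about 30% in these data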;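 further: inhibitors block probe labeling of enzyme so polarization drops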
EBNA-1 inh: blocks EBNA-1 binding to DNA; inhibition, % at 14.8 µM; EBNA-1 DNA binding, fluorescence polarization; actives 0.34% (n = 300,000); in the data active means inhibition above about 28%
Of the large screens only hits and unclear results are named; the others gave an inactive call. Only some compounds are listed: those with a hit (about 2.9% of all), similar ones and a draw of the others.

c1ccc(-c2cc(N3CCOCC3)nc(-c3ccccc3)n2)cc1	none
CC(=O)c1c(Cl)nc2ccc(Br)cc2c1-c1ccccc1	none
O=C(CN(Cc1ccco1)C(=O)CNS(=O)(=O)c1ccc(Cl)cc1)NCc1ccc(F)cc1	PAFAH1B2 inh 26
Cc1cc(C)nc(NNS(=O)(=O)c2ccc(Cl)cc2)n1	PAFAH1B2 inh 26 (no result: ZTA counter, EBNA-1 inh)
COCc1cc(C)n(CC(=O)Nc2cc(C)cc(C)c2)c(=O)c1C#N	none
COc1ccc(NC(=O)CSc2nnc(CCC(=O)Nc3ccc(C)c(Cl)c3)n2C)cc1	none
OC1(C(F)(F)F)CC(c2ccc3ccccc3c2)=NO1 (configuration not stated)	none
CC1(OC(=O)c2cnc3ccccc3n2)C(=O)C=C2C=C(c3ccc(C#N)cc3)OC=C2C1=O (configuration not stated)	none (no result: PAFAH1B3 FP inh, PAFAH1B2 inh, PAFAH2 FP inh)
CC1(OC(=O)c2ccco2)C(=O)C=C2C=C(c3ccsc3)OC=C2C1=O (configuration not stated)	pPAFAH inh 50 (no result: PAFAH1B3 FP inh, PAFAH1B2 inh, PAFAH2 FP inh)
Cc1cccc(C)c1NC(=O)COC(=O)c1cc[n+]([O-])cc1	none
COC(=O)CCCC1=CC2=CC(=O)C(C)(OC(=O)CCc3ccccc3)C(=O)C2=CO1 (configuration not stated)	none
Cc1cc(C)c(C)c(S(=O)(=O)N2CCC(C(=O)Nc3ccc(S(=O)(=O)N4CCOCC4)cc3)CC2)c1C	none
CCOC(=O)/C(C#N)=C/c1cc(C)n(-c2ccc(C)cc2)c1C	pPAFAH inh 26.1
C=CCOC(=O)/C(=C\C=C\c1ccccc1)NC(=O)c1ccccc1	none
O=C(CSc1nnc(-c2ccc3c(c2)OCO3)o1)Nc1ncc(Cl)cc1Cl	none
CCC(C)Nc1nc(-c2c[nH]c3ccccc23)cs1 (configuration not stated)	ZTA counter 55
C[C@H](CO)N1C[C@H](C)[C@@H](CN(C)C(=O)Nc2ccc3c(c2)OCO3)Oc2c(NC(=O)Nc3ccc(C(F)(F)F)cc3)cccc2C1=O	PAFAH1B2 inh 28 (no result: ZTA counter, EBNA-1 inh)
CC(C)(C)OC(=O)NCCCCC1=CC2=CC(=O)C(C)(OC(=O)c3ccco3)C(=O)C2=CO1 (configuration not stated)	pPAFAH inh 43 (no result: PAFAH1B3 FP inh, PAFAH1B2 inh, PAFAH2 FP inh)
COC(=O)CNC(=O)COC(=O)/C=C/c1cccs1	none
CC(C)C(C(=O)NCC1CCCO1)N(Cc1ccco1)C(=O)CNS(=O)(=O)c1ccc(F)cc1 (configuration not stated)	pPAFAH inh 34
CC(=O)c1c(C)[nH]c(C(=O)CN2C(=O)NC(CCc3ccccc3)C2=O)c1C (configuration not stated)	none
C=CCn1c(SC2CCOC2=O)nc2sc(CC)cc2c1=O (configuration not stated)	pPAFAH inh 27
CCc1sc(C(=O)Nc2ccc3c(c2)OCO3)cc1C	pPAFAH inh 25 (no result: ZTA counter, EBNA-1 inh)
COC(=O)CNC(=O)CNC(=O)c1nn(-c2ccc(OC)c(Cl)c2)c(=O)c2ccccc12	none
COc1cc(C(C(=O)NC2CCCC2)N(CCO)C(=O)Cn2nnc(-c3ccc(C)o3)n2)ccc1O (configuration not stated)	none
Cc1ccc(S(=O)(=O)N2[C@@H](c3ccc(C(C)(C)C)cc3)C(C(=O)O)=CC[C@H]2c2cccc(Cl)c2)cc1	PAFAH1B2 inh 78 (no result: ZTA counter, EBNA-1 inh)
CN(C)c1ccc(NC(=O)c2ccc(COc3cccc(Cl)c3)o2)cc1	pPAFAH inh 27
C#CCOCCOCCOCCNc1nc(N2CCOCC2)nc(N2CCN(C(=O)CCCCCCCCCCNC(=O)[C@H](CO)n3cc(CCCCCN)nn3)CC2)n1	none
CCCCCCCCNC(=O)CC(NS(=O)(=O)c1ccc(NC(C)=O)cc1)C(C)C (configuration not stated)	pPAFAH inh 31.7
CC(C)C(C(=O)Nc1nccs1)c1ccc(Cl)cc1 (configuration not stated)	PAFAH1B2 inh 36
Clc1ccc(COc2cccc(CNCc3ccncc3)c2)cc1	PAFAH1B2 inh 33
Cc1cc(C)c(C#N)c(Nc2cccc(C)c2C)n1	none
CCCCC(=O)NNC(=O)N1c2ccccc2Sc2ccccc21	none
CC(=O)Nc1ccc(S(=O)(=O)N2CCC(NC(C)=O)(c3cccc(F)c3)CC2)cc1	pPAFAH inh 27
CCCC(=O)NC(c1cccs1)c1cc(Cl)c2cccnc2c1O (configuration not stated)	pPAFAH inh 33
O=C(COC(=O)c1cccnc1Cl)Nc1ccc(N2CCCCC2)cc1	none (no result: EBNA-1 inh)
COc1cccc([C@@H]2CC=C(C(=O)O)[C@H](c3ccccc3F)N2S(=O)(=O)c2ccc(C)cc2)c1	none
O=C(NNc1nc(-c2ccccc2)c2cc(Br)ccc2n1)c1ccc(S(=O)(=O)N2CCCCC2)cc1	none
CCOC(=O)c1ccc(CC(=O)c2ccc(O)cc2O)o1	none
O=C(Nc1nnc(C2CC2)s1)c1n[nH]c(=O)c2ccccc12	none
CCc1nc2ccccc2c(=O)n1/N=C/c1ccc(Cl)cc1	none
